# Source: PubChem BioAssay
# Molecular target: Carbonic anhydrase 2 (Homo sapiens) (UniProt P00918)
# Assay: CAII small-molecule binders, profiling panel, biochemical, small-molecule microarray, Alexa647-labelled CAII (AID 1122)
# Details: CAII-A647 binding fluorescence, higher = more signal
row,Compound,composite z-score
1,CCCCC=C[C@@H](NC(=O)c1ccc(C(F)(F)F)cc1)c1ccccc1,-0.273
2,CC(c1ccccc1)C(O)C1C=CC2C(=O)N(c3ccccc3)C(=O)C2N1Nc1ccc(C#N)cc1 (stereo not given),0.6
3,CC(C)(C)N1CC=CC23O[C@@H]4/C=C\CCCOC(=O)C4[C@H]2C(=O)N(CCCCCCO)[C@@H]3C1=O (stereo not given in full),0.938
4,COc1ccc(C(O)C2C=CC3C(=O)N(C)C(=O)C3N2Nc2ccc([N+](=O)[O-])cc2[N+](=O)[O-])cc1OCc1ccccc1 (stereo not given),0.633
5,C=CC[C@]1(C(=O)N(C)C)COC(c2ccc(OCCCO)cc2)=N1,0.914
6,C[C@@H](OCc1ccccc1)C1NC(=O)[C@@]23C(=O)N[C@@H](Cc4ccccc4)C2[C@H](C)[C@@]2(C)O[C@H]2C3/C=C/C/C=C\CNC(=O)[C@H](Cc2ccccc2)NC1=O (stereo not given in full),0.618
7,COc1ccc([Si](C)(C)[C@H]2[C@H](CCO)O[C@@]3(C(=O)N(Cc4ccc(N5CCOC5=O)cc4)c4ccccc43)[C@@H]2C)cc1,0.417
8,C=CCC(OC(C)=O)[C@@H]1[C@@H](N(Cc2ccc(-c3ccccc3)cc2)C(=O)c2ccc(C)cc2)c2cc(OCCCO)ccc2N1C(=O)c1ccc2ccccc2c1 (stereo not given in full),-0.104
9,CC(C)C(=C=CC[C@@H](O)c1cccc(OCCO)c1)CCO,0.705
10,COCCOC(=O)N1C(=O)[C@@]2(c3cc(C#CC4(O)CCCCCC4)ccc31)[C@H](c1ccc(OCCO)cc1)N1[C@H](c3ccccc3)[C@H](c3ccccc3)OC(=O)[C@H]1[C@@H]2C(=O)N1CCCCCCC1,0.357
11,Cc1ccc(F)cc1S(=O)(=O)N[C@@H]1CCN(Cc2ccc3[nH]ccc3c2)C1,0.713
12,C=C(COC)/C(=C/C[C@@H](OC(C)=O)c1ccccc1OCCO)c1cc(C(=O)OC)ccc1OC,0.388
13,C=CCN1C(=O)[C@]2(O[C@H](CCO)[C@@H]([Si](C)(C)c3ccc(OC)cc3)[C@@H]2C)c2ccccc21,0.277
14,COc1ccc(CCNC(=O)[C@@H]2c3ccccc3C(=O)N(CC34CC5CC(CC(C5)C3)C4)[C@H]2c2ccc(CO)cc2)cc1,0.539
15,C=CCC(OC(C)=O)[C@@H]1[C@@H](N(Cc2cccc3ccccc23)C(=O)c2ccc(C)cc2)c2cc(OCCCO)ccc2N1C(=O)c1ccc2ccccc2n1 (stereo not given in full),0.246
16,COCCCNC(=O)[C@@H]1c2ccccc2C(=O)N(Cc2cc(C(F)(F)F)cc(C(F)(F)F)c2)[C@H]1c1ccc(CO)cc1,0.685
17,CCOC(=O)C[C@H]1[C@H](OC(=O)c2ccc(C(=O)c3ccccc3)cc2)[C@@H](NC(=O)c2ccc3ccccc3c2)c2cc(OCCCO)ccc2N1C(=O)c1ccc2ccccc2n1,0.342
18,C=CCN1C(=O)[C@]2(O[C@H](CCn3cc([C@H](O)c4ccccc4)nn3)[C@@H]([Si](C)(C)c3ccc(OC)cc3)[C@@H]2C)c2cc(N3C(=O)c4cccc5cccc3c45)ccc21,0.522

row,Compound,composite z-score
1,CN(C)CCCC[C@@H]1NC(=O)[C@H]2C[C@@H](C(=O)O)[C@@H](c3cccc(OCCO)c3)N2C1=O,0.816
2,C=CCC(OC(C)=O)[C@@H]1[C@@H](N(Cc2ccc(-c3cccc(C(F)(F)F)c3)o2)C(=O)c2cccc3ccccc23)c2cc(OCCCO)ccc2N1C(=O)c1ccc2ccccc2c1 (stereo not given in full),0.0138
3,C=C(COC)/C(=C/C[C@H](OC(=O)c1ccncc1)c1ccc(OCCO)cc1)c1cc(C(=O)OC)ccc1OC,0.357
4,COCCOC(=O)N1C(=O)[C@@]2(c3cc(C#CCC(C(=O)OC)C(=O)OC)ccc31)[C@H](C(=O)N1CCc3cc(OC)c(OC)cc3C1)[C@H]1C(=O)O[C@H](c3ccccc3)[C@H](c3ccccc3)N1[C@@H]2c1ccc(O)cc1,0.213
5,Cc1ccc(S[C@]2(C(=O)NC3CC3)CC(=O)N(Cc3cc(C(F)(F)F)cc(C(F)(F)F)c3)[C@@H]2c2ccc(CO)cc2I)cc1,0.554
6,COc1ccc([Si](C)(C)[C@H]2[C@H](CCn3cc([C@H](O)c4ccccc4)nn3)O[C@@]3(C(=O)N(C)c4c(Br)cc(C)cc43)[C@@H]2C)cc1,-0.149
7,CCCCC(O)C1C=CC2C(=O)NC(=O)C2N1Nc1ccc(Cl)cc1Cl (stereo not given),0.253
8,C=CCC(OC(C)=O)[C@@H]1[C@@H](N(Cc2ccc(-c3ccccc3)cc2)C(=O)c2ccc(-c3ccccc3)cc2)c2cc(OCCCO)ccc2N1C(=O)c1ccc2ccccc2n1 (stereo not given in full),-0.0785
9,COc1ccc([Si](C)(C)[C@H]2[C@H](CCO)O[C@@]3(C(=O)N(Cc4ccccc4)c4ccc(N(C=O)c5ccccc5)cc43)[C@@H]2C)cc1,0.189
10,CN(C)CCCC[C@@H]1NC(=O)[C@H]2C[C@@H](C(=O)NCc3ccc(F)cc3)[C@@H](c3ccc(O)cc3)N2C1=O,0.757
11,COC(=O)[C@@]1(Cc2ccc(F)cc2)[C@H]2c3cc(C(=O)N(C)C)n(CCO)c3C[C@H]2CN1C(=O)c1ccccc1,0.861
12,C=C(/C(=C/C[C@@H](OC(C)=O)c1ccccc1OCCO)c1cc(C(=O)OC)ccc1OC)C(C)C,0.697
13,CCCCN1CC=CC23O[C@@H]4/C=C\CCC(C)OC(=O)C4[C@H]2C(=O)N(C(C)CO)[C@@H]3C1=O (stereo not given in full),0.822
14,NCCCC[C@@H]1NC(=O)[C@H]2C[C@@H](C(=O)NCc3ccc(F)cc3)[C@@H](c3cccc(OCCO)c3)N2C1=O,0.549
15,COc1cccc(C[C@H]2C[C@@H](CO[Si](C(C)C)(C(C)C)C(C)C)N3C(=O)[C@@]4(C(C)=O)O[C@@]23[C@@H]2C(=O)N(C)C(=O)[C@@H]24)c1,0.0137
16,CC#CCO[Si](C#CCCCCCC)(C(C)C)C(C)C,-0.553
17,O=C1NC(=O)C2C1C=CC(C(O)c1ccc(F)cc1)N2Nc1ccccn1 (stereo not given),0.831
